In the library only some 1.7% were active in any assay of this set; here they are far more common.
p53ts 39C tox: kills p53ts cells at the nonpermissive temperature; H1299-p53A138V viability at 39C, ATP luminescence, 24 h; Potency, µM (doses to about 46.1 µM), for the others: top-dose activity change, negative = cell killing, usual class: cytotoxic; 130,000 compounds, 1.5% hits; AID 902; also: % is scaled to controls: 0 for no effect and ±100 for the full control effect; nearly all actives have a fitted effect of over 55% in size
Peg3 imprint: induces erasure of genomic imprints in mouse ES cells; mouse ES Peg3-LacZ reporter, beta-gal luminescence, 40 h; Potency, µM (top dose mostly 60.7 µM), inactives show at the top dose activity change, positive = activation, actives largely listed as activators; 110,000 compounds, 0.02% hits; AID 1948
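Each well holds 300 Peg3LacZ-Neo (maternal) female ES cells incubated 40 h at 37C, 5% CO2. LacZ is measured by BetaGlo luminescence, with AC50 and maximum efficacy derived from dose-response curves.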
IkB sig inh: suppresses IkB signaling in ABC-DLBCL reporter cells | ABC-DLBCL IkBa-CBG/CBR dual luciferase ratio, 4 h; response scale: scaled: untreated 0%, proteasome inhibitor 100% | Potency, µM (titrated, usually from 57.1 µM), inactives show top-dose IkBa stabilization activation | 110,000 compounds, 0.04% hits | AID 445; active = well fitted curve in the direction sought with a large enough effect in the signal ratio, not every such curve was filed as active; inconclusive = small, poorly fitted or top-dose-only effect, or a change in a side signal; the % refers to the signal ratio;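 also: the direction sought is a rising ratio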
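Luminescence ratio of IκBα-fused green versus native red beetle luciferase in OCI-Ly3 cells, 4 h post-doxycycline with compound; red signal alone, scaled from basal (0%) to zero light (-100%), flagged nonspecific or cytotoxic effects.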
p53ts 32C tox: cytotoxicity in p53ts cells at permissive temperature; H1299-p53A138V at 32C, ATP luminescence viability, 24 h; Potency, µM (titrated, usually from 46.1 µM), without a hit: top-dose activity change, negative = cytotoxicity, most hits filed as cytotoxic; 130,000 compounds, 0.93% hits;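 also: 0% = DMSO and -100% = full killing by reference compound; nearly all actives have a fitted effect of over 55% in size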
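H1299-p53 A138V cells (temperature-sensitive p53) exposed 24 h to up to 46 uM compound at 32C, where p53 is wild-type in conformation. Viability read as ATP luminescence and normalised to DMSO and 100 uM tamoxifen. AC50 fitted with the Hill equation.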
The depositor's hits bear a star; ? = inconclusive; · = not tested or not shown; ! = repeats disagree; [ ] = dose if it differs, or a comment. Unless noted, calls follow the shape of the dose curve; as a rule, active = well fitted curve in the direction sought with a large enough effect; inconclusive = small, poorly fitted or top-dose-only effect, or another doubt; inactive = no such curve, though single readings can be large; an effect the other way counts as inactive or inconclusive. Potency is read from the fitted curve at half-maximal effect.

SMILES	p53ts 39C tox	Peg3 imprint	IkB sig inh	p53ts 32C tox
O=S(=O)(c1cccc(Cl)c1)n1c(/C=C/c2ccccc2Cl)nc2ccccc21	1µM*	-84%[10.9 µM]	6%	1.3µM*
CCc1ccccc1NC(=O)c1cc(-c2ccc(Cl)s2)nc2ccccc12	10µM*	-3%[10.9 µM]	?	?
COc1ccc(CNC(=O)c2nc(SCc3ccc(C)cc3)ncc2Cl)cc1	-23%	-13%[10.9 µM]	0%	-6%
CCCCCCc1ccc(-c2ncc(N)cn2)cc1	-3%	-24%	-1%	3%
CCOc1ccc(CNC(=O)c2ccccc2NC(=O)c2nsc3ccccc23)cc1	10µM*	?	2%	?
CCOC(=O)c1ccc(NC(=O)CC2SCCNC2=O)cc1 (configuration not stated)	13µM*	17%	-4%	13µM*
COc1ccc(C)cc1NC(=O)C(Cc1ccccc1)NS(=O)(=O)c1ccc(Br)s1 (configuration not stated)	13µM*	-11%[10.9 µM]	-1%	?
Cc1ccc(/C=C/C(=O)Nc2ccccc2C(N)=O)o1	5µM*	-42%[10.9 µM]	?	7.9µM*
CN1CCN(CCNC(=O)c2cnn(-c3cccc(Cl)c3)c2C2CCN(C(=O)OC(C)(C)C)CC2)CC1	-4%	29%[10.9 µM]	-2%	6%
O=C(Nc1ccc2oc(-c3ccccc3F)nc2c1)c1ccc2c(c1)OCCO2	-29%	-24%	?	13µM*
CSc1ccc(/C=C/c2nc3ccccc3n2S(=O)(=O)c2cccc(Cl)c2)cc1	4µM*	-25%[10.9 µM]	?	3.2µM*
CCCNC(=O)c1cc(-c2ccc(O)cc2)on1	?	0%	?	?
CCS(=O)(=O)c1oc(-c2ccc(F)cc2)nc1S(=O)(=O)c1ccccc1	2.5µM*	-38%[10.9 µM]	?	?
Cc1ccc(-c2nc(-c3ccccn3)no2)cc1	0.4µM*	·	·	0.5µM*
CCNC(=O)c1ccc2c(c1)nc1n2CCCCC1	?	-16%[10.9 µM]	0%	?
CC1CCN(c2ccc(-c3cccc(NS(=O)(=O)c4ccc(F)cc4F)c3)nn2)CC1	13µM*	-13%[10.9 µM]	?	16µM*
Fc1ccc(Nc2ncncc2-c2ccoc2)cc1	3%	-2%	5%[11.4 µM]	13%
Cc1ccc(Nc2cc(C)nc3nc(Cc4ccc(Cl)cc4)nn23)cc1	-14%	-13%[10.9 µM]	?	71%
Clc1ccccc1-c1nccc(-n2ccnc2)n1	0%	-5%	-2%[11.4 µM]	-2%
O=C(COC(=O)c1ccco1)Nc1ccc2c(c1)OCCO2	-2%	-2%	0%	3%
CCCCS(=O)(=O)c1oc(-c2ccc(F)cc2)nc1S(=O)(=O)c1ccc(C)cc1	4µM*	-37%[10.9 µM]	?	13µM*
c1nnc(NC2=NCCCCC2)s1	-8%	-14%	1%	-4%
Cc1ccc(OCC(O)C(C)NC(C)C)c2c1CCC2 (configuration not stated)	·	6%	·	·
Cc1cccc(-n2ncc3c(Nc4c(C)cc(C)cc4C)ncnc32)c1	-2%	-13%[10.9 µM]	?	11%
O=C1C(Cl)=C(NCCN2CCOCC2)C(=O)c2ncccc21	5µM*	-82%	·	3.2µM*
SMILES	p53ts 39C tox	Peg3 imprint	IkB sig inh	p53ts 32C tox
COc1cccc(-c2cc(C(=O)N3CCN(c4ncccn4)CC3)c3ccccc3n2)c1	?	-11%	?	13µM*
COc1ccc(C(=O)Nc2cccc(OC)c2)cc1	13µM*	-92%	?	10µM*
Cc1ccc(-n2c(C)cc(C3N=C(N)Nc4nc5ccccc5n43)c2C)c(C)c1 (configuration not stated)	20µM*	-52%	?	?
COc1ccc2[nH]cc(CCNc3nc(-c4ccc(N(C)C)cc4)nc4ccccc34)c2c1	13µM*	-42%	-7%[11.4 µM]	10µM*
COc1ccc(-n2c(=O)c(-c3ccc(Cl)cc3)nc3cnc(N(C)C)nc32)cc1	2%	1%	-2%[11.4 µM]	-7%
COC(=O)[C@@]1(Cc2ccc(OC)cc2)[C@@H]2C(=CC(=O)[C@H]2CC(=O)C(=O)N2CCCC2)CN1C(=O)c1ccccc1	168%	-27%	·	127%
Cc1cc(N2CCN(C(c3ccccc3)c3ccccc3)CC2)n2ncnc2n1	8%	-44%	2%	12%
CC1CCc2c(cc(-c3ccccc3)n2-c2ccc(C(=O)NC(C)C)cc2)C1 (configuration not stated)	16µM*	-14%[10.9 µM]	0%	44%
COc1ccc(-c2nc3cnc(OC)nc3n(-c3ccccc3)c2=O)cc1	-6%	?	0%[11.4 µM]	-1%
O=C(Nc1ccc2c(c1)OCCO2)c1ccco1	13µM*	-87%	3%	16µM*
CCN(CC)C(=O)c1sc2nc(-c3ccc(OC)cc3)cn2c1C	?	-60%	4%	?
COc1ccc(/C=C/C(=O)Nc2cccc(F)c2)cc1	7.9µM*	-44%[10.9 µM]	?	10µM*
Cc1[nH]n2c(=O)cc(C(C)(C)C)nc2c1-c1ccccc1	?	-26%	6%	-18%
CCc1nnc(NC(=O)c2cccc(OC)c2)s1	?	-62%	5%	13µM*
O=c1oc2ccccc2cc1-c1cn2cc(Cc3ccc(F)cc3)sc2n1	-6%	13%[10.9 µM]	-1%	-3%
COc1ccc(C/C(O)=C(\C#N)c2nc3ccccc3s2)cc1	13µM*	-7%	?	?
Cc1ccc(Nc2c3c(nc4ccccc24)CCC3)cc1F	-25%	-13%[10.9 µM]	?	-10%
Nc1ncnc2c1nc(Br)n2C1O[C@H]2COP(=O)(O)O[C@@H]2C1O (some centres not stated)	·	-7%	·	·
COc1cccc(NC(=O)c2ccc3nc(Cc4ccccc4)oc3c2)c1	-22%	-23%[10.9 µM]	?	8%
CCn1c(=N)n(CCOc2ccc(Br)cc2)c2ccccc21	13µM*	-17%[10.9 µM]	?	?
O=C1c2ccccc2-c2cc([N+](=O)[O-])c([N+](=O)[O-])cc21	36%[9.22 µM]	-40%[10.9 µM]	4µM*	-21%[9.22 µM]
CCCc1nn2c(C)c(-c3ccccc3)nc2s1	10µM*	-54%[10.9 µM]	13%	6.3µM*
CCCSc1nnc(Cc2cc(=O)[nH]c(=O)[nH]2)n1-c1cc(C)ccc1C	4%	10µM*	0%	-18%
CC1=CC(=O)CC(C)(C)[C@]1(O)/C=C\C(C)=C\C(=O)O	3%[9.22 µM]	-11%[10.9 µM]	0%[11.4 µM]	2%[9.22 µM]
Cc1cccc2c1-c1sc(C(=O)Nc3ccccc3C(N)=O)cc1CO2	13µM*	-36%[10.9 µM]	?	?

Assay outcomes (PubChem BioAssay)
